Source: paper PMC7819943, “Rice protein-binding microarrays: a tool to detect cis-acting elements near promoter regions in rice”
In all, about 68,000 sequences were measured (“fluorescence intensity (a.u.)”: median about 9,100, highest 2% from about 16,000 on). The sample as a whole holds a higher share of the highest values than the screen did.

target: OsWRKY34 (Oryza sativa, UniProt Q0JBA9 1-250); assay: protein-binding microarray (RPBM); PBS, 2% BSA, 51.3 ng/ul salmon testes DNA, 50 uM zinc acetate, 200 nM TF, 25 C, 1 h; high values mean tight binding; conditions: protein: recombinant; tags: N-terminal polyhistidine and DsRed monomer fusion (pET32a); label: CyDye5-dUTP incorporated in the synthesized complementary strand; 3' TTTTT single-stranded linker to array surface; dsDNA, one strand shown
Method in brief: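 An Axon 4000B scanner gave the binding signal as per-feature fluorescence intensity in arbitrary units. This followed washing of a custom Agilent array that had been incubated for 1 h at 25 °C with 200 nM protein in PBS, 2% BSA, salmon testes DNA and 50 µM zinc acetate. The proteins were transcription factors fused at the N-terminus to polyhistidine and DsRed, expressed in E. coli BL21-CodonPlus and purified on Ni–NTA.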

Chain of OsWRKY34 (Q0JBA9 entry or part of it): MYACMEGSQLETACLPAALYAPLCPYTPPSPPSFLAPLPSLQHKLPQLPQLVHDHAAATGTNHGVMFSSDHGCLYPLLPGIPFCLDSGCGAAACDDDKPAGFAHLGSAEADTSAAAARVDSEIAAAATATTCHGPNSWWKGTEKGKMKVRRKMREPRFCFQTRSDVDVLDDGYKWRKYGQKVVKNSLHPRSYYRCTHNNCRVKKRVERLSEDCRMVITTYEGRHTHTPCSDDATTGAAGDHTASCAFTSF

Sequence | binding signal
TTTGTGTGTGTGTTGTTGGTCGGGTGGGGTCGCCGGCGCCCGGAGTCACCTAGTGCAG | 20100 fluorescence intensity (a.u.)
GGCAGATGTGGACGGAGGGAGGGAGGGAGGGAGAGGGGCACGGAGTCACCTAGTGCAG | 17100 fluorescence intensity (a.u.)
TATTTTTGGGTTGGGTTTGGGTTGGGTTGGGTCGAGTTGGCGGAGTCACCTAGTGCAG | 26100 fluorescence intensity (a.u.)
AGTAGAGTATTTTTTTTTCTTTTTTGATTGATGGTGATAACGGAGTCACCTAGTGCAG | 8320 fluorescence intensity (a.u.)
CATCGCCACCACCGCAGCCGCCTCTCAATTAGGAACACGTCGGAGTCACCTAGTGCAG | 10300 fluorescence intensity (a.u.)
GATACCGTTGACTTTTTAGCACATATTTGACCGTTCGTCTCGGAGTCACCTAGTGCAG | 39400 fluorescence intensity (a.u.)
TCTCTGTCTCACTCTTCCTCTCTCTCACACGCACGGCGAGCGGAGTCACCTAGTGCAG | 8380 fluorescence intensity (a.u.)
GGGTGGGGAAGAAGAGGGGAAGCGGGGAGGAGGAGAGGGACGGAGTCACCTAGTGCAG | 9680 fluorescence intensity (a.u.)
TCTGCTTCTTCATCCTCGTGCTCTGCTTCTCTCTTCTTCCCGGAGTCACCTAGTGCAG | 8980 fluorescence intensity (a.u.)
TTTTTTTCTCCTTTCCTTCTTCTCTCTCTCTCTTTTTTTTCGGAGTCACCTAGTGCAG | 8870 fluorescence intensity (a.u.)
GTATGGTTGGTTGGTTGGTTTGTTGGGTTTCTCCCCGGCCCGGAGTCACCTAGTGCAG | 33300 fluorescence intensity (a.u.)
GAGCTTCCTATCGCGCCGCCGCGTGCGTACGTGTTTGATCCGGAGTCACCTAGTGCAG | 11000 fluorescence intensity (a.u.)
CGTTTTTTAATAGATGACGCCATTGACTTTTTCTCACATACGGAGTCACCTAGTGCAG | 11000 fluorescence intensity (a.u.)
GTGGAGGCGCGGTGGGGTGGGGAAGGAGTGTGTTTCGTGTCGGAGTCACCTAGTGCAG | 15500 fluorescence intensity (a.u.)
ACAGCTTGCCGCCACCACCACACCACGCCGCTCGCCGCCCCGGAGTCACCTAGTGCAG | 8950 fluorescence intensity (a.u.)
GACAATTTCTTTTTCCGATGGGATTTTAGTTTTTTGTTTTCGGAGTCACCTAGTGCAG | 9700 fluorescence intensity (a.u.)
GTTGGGGAGCGGGGTGTGTGTGCCAGGCGCTCGGGCGGGGCGGAGTCACCTAGTGCAG | 19500 fluorescence intensity (a.u.)
CTTTTTGTTTTGGCCTTGACGTCGTGTTCACCGCCTCTACCGGAGTCACCTAGTGCAG | 11800 fluorescence intensity (a.u.)
TTGTTGATTTTTTTTCAGAATTTTTATCACTATTTGTCTTCGGAGTCACCTAGTGCAG | 8570 fluorescence intensity (a.u.)
TCTTGATTGGTTGTTTTGGTTTGTTTCTTATTTATGTTTGCGGAGTCACCTAGTGCAG | 8920 fluorescence intensity (a.u.)
GAGTGTAACGGGTGGGGTGGTTTGGAAGGTGATGAGGTATCGGAGTCACCTAGTGCAG | 11300 fluorescence intensity (a.u.)

Sequence | binding signal
GAAGTTAGGGTTTGAGGGTTTGGTTCCGGAGGGTAGGGTCCGGAGTCACCTAGTGCAG | 9850 fluorescence intensity (a.u.)
TTCATGGAACATTCACGTGGATCATTCTCTCTCTCTCTCTCGGAGTCACCTAGTGCAG | 8100 fluorescence intensity (a.u.)
GCTTCGGCCCAACAACATTCCACTCGGCCCAACAACCACCCGGAGTCACCTAGTGCAG | 9750 fluorescence intensity (a.u.)
CTACTTTACCAGCTCATCTATCACATCTTAACTGTATTTTCGGAGTCACCTAGTGCAG | 10300 fluorescence intensity (a.u.)
ATTTCTTGGAGACCGTTGACTCCTCTCTCTCTATTTCCATCGGAGTCACCTAGTGCAG | 12400 fluorescence intensity (a.u.)
GGCTGTTGTTTTTCCTTGTTATTCTTTCAGTAAGATATTTCGGAGTCACCTAGTGCAG | 12800 fluorescence intensity (a.u.)
TTTCAGGTTTTGCATTTCACACCTCTGTCGTCATACTTGACGGAGTCACCTAGTGCAG | 17800 fluorescence intensity (a.u.)
TCCTACACCACCCCGTTCTCGCGCCCATCGATCCAACCGACGGAGTCACCTAGTGCAG | 8920 fluorescence intensity (a.u.)
ATTGACTTTTTCTTACACTGTTTAACCATTCGTCTTATTCCGGAGTCACCTAGTGCAG | 14000 fluorescence intensity (a.u.)
AGGTGGTGGTGGAGGTGGAGGTGGCGGTGGAGGTGGAGGGCGGAGTCACCTAGTGCAG | 38600 fluorescence intensity (a.u.)
GTGGGGATTGGGTAGGAGAAGGAGTGGGGAATTAGGTTAGCGGAGTCACCTAGTGCAG | 12200 fluorescence intensity (a.u.)
ATTTTGACTTTTTCTTGTACTGTTTGACCATTCATCTTATCGGAGTCACCTAGTGCAG | 16200 fluorescence intensity (a.u.)
CATGTCCAACGTTTGACCATTTGCCTTATTTAAAATTTTTCGGAGTCACCTAGTGCAG | 9250 fluorescence intensity (a.u.)
CACACCTAGGCCGCCTTTTTCAACCGGGGAGCACACCTTTCGGAGTCACCTAGTGCAG | 10400 fluorescence intensity (a.u.)
CTTATTTCTTTTCCAGTTAGGCATATATTATCTGTTTTCTCGGAGTCACCTAGTGCAG | 8700 fluorescence intensity (a.u.)
GGGATTTTGTGTTTTTGGTTTTTCTGGAGGGTGCAGAAGGCGGAGTCACCTAGTGCAG | 14700 fluorescence intensity (a.u.)
GGCGGCGGCGGCGGCGGTGGTGGTGAGGAGGAGGAGGAGGCGGAGTCACCTAGTGCAG | 10700 fluorescence intensity (a.u.)
CTCATCATCCCGTCCAAAATCAGCTGCCCGCGCCGACGACCGGAGTCACCTAGTGCAG | 8700 fluorescence intensity (a.u.)
TTCATGTCAGAATCCTATGTTTTTCCTATTCCTTTGTTTTCGGAGTCACCTAGTGCAG | 11000 fluorescence intensity (a.u.)
GCGCTACGGACGGAAGAGACGGAGTGGCACGGAATAAAGACGGAGTCACCTAGTGCAG | 61600 fluorescence intensity (a.u.)
TTGGTGGCCTTTTCTCCCTTTTTTGCATGTGCTTTGCTCTCGGAGTCACCTAGTGCAG | 14100 fluorescence intensity (a.u.)

Sequence | binding signal
ACCCACTGATCACGAAATCCACACACTGGCCACATCCAAACGGAGTCACCTAGTGCAG | 8340 fluorescence intensity (a.u.)
ATACTTAATTAATCATTCGCTAATGGACCACTCTGTTTTCCGGAGTCACCTAGTGCAG | 8430 fluorescence intensity (a.u.)
TAGGGGTTAGTGTGCGAGCATGTGCTGTGTAATTTTTTAACGGAGTCACCTAGTGCAG | 10600 fluorescence intensity (a.u.)
CACCGTTGACTTTTTAGCACATATTTGACCGTTTGTCTTTCGGAGTCACCTAGTGCAG | 39100 fluorescence intensity (a.u.)
CGGAGGGAGGCGGAGGCGGTGGTGGTGGTGGTGGTGCCGGCGGAGTCACCTAGTGCAG | 12500 fluorescence intensity (a.u.)
GCGTGTTTTTCTACCCGATCGACCTTCTGATTTTGGCTATCGGAGTCACCTAGTGCAG | 11100 fluorescence intensity (a.u.)
CACCCTCTCCCGTGTTCCACCCCGCCCGCGAATCATATCCCGGAGTCACCTAGTGCAG | 9340 fluorescence intensity (a.u.)
CATATGTTTTGTTTTGCTTTGGGGCTTTTAGTAGTAGTTCCGGAGTCACCTAGTGCAG | 9460 fluorescence intensity (a.u.)
TGACAGTGTGATGTGCTTGTTCGCTCTGATTTGATTTTGGCGGAGTCACCTAGTGCAG | 8050 fluorescence intensity (a.u.)
ACTATTTGGATATCCCATTCCAACGCCATTGCCCTCTGTTCGGAGTCACCTAGTGCAG | 8280 fluorescence intensity (a.u.)
AGTTTTGTTTCTTTCCTGTTCACAGTTCACCTTTGCCTTTCGGAGTCACCTAGTGCAG | 12400 fluorescence intensity (a.u.)
CATCGGATATTGTATTATGGTGTTGTATGGGTTGTTCGGGCGGAGTCACCTAGTGCAG | 14000 fluorescence intensity (a.u.)
ACCCACCACATCGACGCGACCACACTCCACACAAGCCATGCGGAGTCACCTAGTGCAG | 10100 fluorescence intensity (a.u.)
GCATATGGGGATTCTGGGATTTTGGTTTACAGTCTACATTCGGAGTCACCTAGTGCAG | 8100 fluorescence intensity (a.u.)
GTAGATGTAGTAGCTAGCTTTTGTTAATTTCAACGTTCCACGGAGTCACCTAGTGCAG | 8380 fluorescence intensity (a.u.)
CAAAATGTTTGACATCGTTGACTTTTTAGCACATGTTTGACGGAGTCACCTAGTGCAG | 15300 fluorescence intensity (a.u.)
CCTTCTTTCCCTTTTCCCATCTGGCAAGATTTTTCTTATTCGGAGTCACCTAGTGCAG | 9610 fluorescence intensity (a.u.)
CCTCGTTTTTTTTTTTGGGTTCATCTCGTGTGTTCCGTGACGGAGTCACCTAGTGCAG | 18400 fluorescence intensity (a.u.)
TTTTGCTTATCATATCATATATTTTCTAAGCTTGATTTTTCGGAGTCACCTAGTGCAG | 8050 fluorescence intensity (a.u.)
GGAGCATGTTCAACCATTCATTGTTTTCTCTATTGCATAACGGAGTCACCTAGTGCAG | 8070 fluorescence intensity (a.u.)
TTCAAAATGTTTGATACCGTTGACTTTTTAGCACATTTTGCGGAGTCACCTAGTGCAG | 29400 fluorescence intensity (a.u.)

Sequence | binding signal
ACGGCCAGGCAAGCAAGCAAACGCCGCGGCTACCAATACCCGGAGTCACCTAGTGCAG | 39600 fluorescence intensity (a.u.)
GGGGCAAGGAAGGAAGGGGAGGGGAGGGGTTGGGGCGATGCGGAGTCACCTAGTGCAG | 25900 fluorescence intensity (a.u.)
CTTGGACCCACTTAATATGTTATATGGCTATTTCTAGTCACGGAGTCACCTAGTGCAG | 8220 fluorescence intensity (a.u.)
GAGTCATAGTAGTGTAGTAGTGGGTCAACTCAGTCAAGTCCGGAGTCACCTAGTGCAG | 8290 fluorescence intensity (a.u.)
CTCTCCTCTCCGGTCATCTCATATATACGTATCTATATCGCGGAGTCACCTAGTGCAG | 8520 fluorescence intensity (a.u.)
GGGTTTTTTTTTTTTTTGCTGCTTTGCTTAGCACTTTTTTCGGAGTCACCTAGTGCAG | 8340 fluorescence intensity (a.u.)
TTTAACCTAAACCACATGTGAATTTCTTCTTATGTATTCCCGGAGTCACCTAGTGCAG | 8700 fluorescence intensity (a.u.)
GGAAGATTACCCTGTTTACCACTCACTGTACGATGATTATCGGAGTCACCTAGTGCAG | 9260 fluorescence intensity (a.u.)
CACTATTCCTTTCCGGATTGCTTCTGCGTTCTACTTGATGCGGAGTCACCTAGTGCAG | 11000 fluorescence intensity (a.u.)
TTCTAAATAATATTTGACGCCGTTGACTTTTTTAAATATACGGAGTCACCTAGTGCAG | 14600 fluorescence intensity (a.u.)
TCCGCTGCCTTCGATTCTTGGTAAGCCCCTAATTCTCCTTCGGAGTCACCTAGTGCAG | 8420 fluorescence intensity (a.u.)
GCCAAGACGCCCAAAGCACACACTCTCTCTCGCTGTCTTTCGGAGTCACCTAGTGCAG | 8490 fluorescence intensity (a.u.)
ACCTGTGCTTGATGGGATGGAAGCTTGGATTAGGTTGGTTCGGAGTCACCTAGTGCAG | 8560 fluorescence intensity (a.u.)
TTGCTCTCCTCTCTGGATTGATGTGTTCGTTTGGCCATTCCGGAGTCACCTAGTGCAG | 8940 fluorescence intensity (a.u.)
GAAGAGGAGAGAGGAAGAGAGGTGGAAAGGGGAGGGGAAGCGGAGTCACCTAGTGCAG | 9460 fluorescence intensity (a.u.)
CACTTCACCTTTTTTGCAAGATGCTACTACTAATTACTAACGGAGTCACCTAGTGCAG | 10400 fluorescence intensity (a.u.)
GACTGGGCCGTTGACCAGACGTGTACCCCACCGGCCAGTCCGGAGTCACCTAGTGCAG | 9290 fluorescence intensity (a.u.)
TCGCAAGAGTTGTTGAAAGTTGACCAGCATATTGAGGCCCCGGAGTCACCTAGTGCAG | 8130 fluorescence intensity (a.u.)
ATATTTATGTGCCAAATATTGTCAATTGTTCCTCTTGTTACGGAGTCACCTAGTGCAG | 9080 fluorescence intensity (a.u.)
CATATGTTTGACCATTCGTCTTATTCAAAAATTTTATTCACGGAGTCACCTAGTGCAG | 9660 fluorescence intensity (a.u.)
CTCGGCCAAAAAGAGATATCCCTTTCGCGCTCATCTTATCCGGAGTCACCTAGTGCAG | 9980 fluorescence intensity (a.u.)
